Measurements: the GenesisPotency data set
The whole screen tested about 290,000 compounds, of which about 3,000 (1%) were called active. No stated cut-off is given here; in the data, active means inhibition mostly above about 36% (no sharp cut-off); inactive means mostly below about 34%. Shown is part of a subset that was picked to be rich in actives.

Molecular target: T1, Nucleotide-binding oligomerization domain-containing protein 1, Homo sapiens (UniProt Q9Y239)
T1 sequence (whole entry): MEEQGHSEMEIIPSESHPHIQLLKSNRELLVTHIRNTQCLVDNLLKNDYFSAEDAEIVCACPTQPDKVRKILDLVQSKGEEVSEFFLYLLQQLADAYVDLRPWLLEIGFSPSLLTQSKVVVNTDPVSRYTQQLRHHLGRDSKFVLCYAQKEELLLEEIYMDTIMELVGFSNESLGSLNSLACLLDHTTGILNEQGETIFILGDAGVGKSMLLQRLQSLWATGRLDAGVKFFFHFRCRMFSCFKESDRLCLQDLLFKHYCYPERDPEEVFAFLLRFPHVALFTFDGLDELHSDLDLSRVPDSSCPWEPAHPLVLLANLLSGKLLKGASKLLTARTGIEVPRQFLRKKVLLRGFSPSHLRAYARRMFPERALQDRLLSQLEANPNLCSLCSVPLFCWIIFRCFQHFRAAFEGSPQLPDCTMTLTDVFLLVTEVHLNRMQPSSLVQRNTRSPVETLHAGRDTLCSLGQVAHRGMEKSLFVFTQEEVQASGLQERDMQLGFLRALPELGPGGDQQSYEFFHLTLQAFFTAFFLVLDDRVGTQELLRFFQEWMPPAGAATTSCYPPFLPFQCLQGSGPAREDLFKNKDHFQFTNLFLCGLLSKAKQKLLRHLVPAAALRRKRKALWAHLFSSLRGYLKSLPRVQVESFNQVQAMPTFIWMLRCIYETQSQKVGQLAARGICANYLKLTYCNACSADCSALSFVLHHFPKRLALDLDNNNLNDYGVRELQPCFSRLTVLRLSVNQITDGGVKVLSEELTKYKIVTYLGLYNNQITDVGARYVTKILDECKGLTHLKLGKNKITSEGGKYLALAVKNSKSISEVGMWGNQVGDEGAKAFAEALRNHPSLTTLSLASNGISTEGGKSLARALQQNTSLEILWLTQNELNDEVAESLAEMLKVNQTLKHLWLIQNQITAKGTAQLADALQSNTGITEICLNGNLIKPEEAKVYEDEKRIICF
Assay: inhibition of NOD1-driven NF-kB reporter – cell-based, luminescence, uHTS, primary screen (AID 1578)

Row | Structure (SMILES) | outcome
1 | C=C1C(=O)O[C@H]2C[C@@H](C)[C@@H]3C=CC(=O)[C@@]3(C)C[C@H]12 | active
2 | Cc1nn(C(C)(C)C)c(C)c1/C=N/OC(=O)Nc1ccc(Cl)cc1 | active
3 | C=C1C(=O)O[C@@H]2C[C@@H](C)[C@@H]3C=CC(=O)[C@@]3(C)[C@@H](OC(=O)CC(=O)O[C@H]3[C@@H]4C(=C)C(=O)O[C@@H]4C[C@@H](C)[C@@H]4C=CC(=O)[C@]43C)[C@H]12 | active
4 | CCCCN=C[C@]12CCC(O)CC1(O)CCC1[C@@H]2CC[C@]2(C)[C@H](C3C=CC(=O)O3)CCC12O (some centres undefined) | active
5 | Cc1cccc(-n2c(/C=C/c3ccc([N+](=O)[O-])o3)nc3ccccc3c2=O)c1 | active
6 | C=C1C(=O)O[C@@H]2C[C@@H](C)[C@@H]3C4OC4C(=O)[C@@]3(C)[C@@H](O)[C@H]12 (some centres undefined) | active
7 | COc1ccc(-[n+]2c(-c3ccccc3)cc(-c3ccc(C)cc3)cc2-c2ccccc2)cc1.[O-][Cl+3]([O-])([O-])[O-] | active
8 | O=c1c2ccccc2nc(/C=C/c2ccccc2O)n1-c1ccccc1O | active
9 | Cc1nc2c(=O)n(C)c(=O)nc-2n(C)n1 | active
10 | CCOc1ccc(-c2c(C)n(-c3ccc(OCC)cc3)c3[n+]2CCCCC3)cc1.[O-][Cl+3]([O-])([O-])[O-] | active
11 | Cc1nn(C(C)(C)C)c(C)c1/C=N/OC(=O)Nc1ccc(Cl)c(Cl)c1 | active
12 | C[C@@H]1O[C@@H](O[C@H]2C[C@@H](O)[C@]3(CO)[C@H]4[C@H](O)C[C@]5(C)[C@@H](C6=CC(=O)OC6)CC[C@]5(O)[C@@H]4CC[C@]3(O)C2)[C@H](O)[C@H](O)[C@H]1O | active
13 | CCC(C)C(NC(=O)CCCNC(=O)CCC(=O)OC1O[C@H]2OC3(C)CC[C@H]4[C@H](C)CCC(C1C)C24OO3)C(=O)O (some centres undefined) | active
14 | CC(C)CC(NC(=O)CCCNC(=O)CCC(=O)OC1O[C@H]2OC3(C)CC[C@H]4[C@H](C)CCC(C1C)C24OO3)C(=O)O (some centres undefined) | active
15 | COc1ccc(Oc2cc(NC(=O)c3nn(C)cc3[N+](=O)[O-])cc([N+](=O)[O-])c2)cc1 | active
16 | CC[C@@]1(O)C(=O)OCc2c1cc1n(c2=O)Cc2cc3ccccc3nc2-1 | active
17 | CCn1nc(-c2ccccc2)nc2c(=O)n(C)c(=O)nc1-2 | active

Row | Structure (SMILES) | outcome
18 | CCC(C)NC(=O)CCC(=O)OC1O[C@H]2OC3(C)CC[C@H]4[C@H](C)CCC(C1C)C24OO3 (some centres undefined) | active
19 | CC(=O)c1c(C)n(C2CCCCC2)c2ccc(O)cc12 | active
20 | O=C(c1ccc(Cl)cc1)C1CCCN(Cc2cccc3ncccc23)C1 (centres undefined) | active
21 | O=c1c2ccccc2nc(/C=C/c2ccc([N+](=O)[O-])o2)n1-c1ccc(O)cc1 | active
22 | C[C@]12CCC3C(CCC4=CC(O)CC[C@@]43/C=N/O)C1(O)CCC2C1=CC(=O)OC1 (some centres undefined) | active
23 | CCCCCn1c(=O)c(C(=O)Nc2cnccn2)c(O)c2ccccc21 | active
24 | CC1=CC(=Cc2sc3ccccc3[n+]2C)C=C(C)O1.[O-][Cl+3]([O-])([O-])[O-] | active
25 | CCOc1ccc(-c2cc(C)[n+](CCN(CC)CC)c(-c3ccc(OCC)cc3)c2)cc1.[O-][Cl+3]([O-])([O-])[O-] | active
26 | C[C@H]1CCC[C@@H](O)CCC/C=C/c2cc(O)cc(O)c2C(=O)O1 | active
27 | CC(C)[C@H]1C(=O)O[C@H](C(C)C)C(=O)N(C)[C@@H](C(C)C)C(=O)O[C@H](C(C)C)C(=O)N(C)[C@@H](C(C)C)C(=O)O[C@H](C(C)C)C(=O)N1C | active
28 | COc1ccc(-c2cc(-c3ccccc3)[n+](C)c(-c3ccccc3)c2)cc1.[O-][Cl+3]([O-])([O-])[O-] | active
29 | CCCCCCn1c(=O)c(C(=O)Nc2cnccn2)c(O)c2ccccc21 | active
30 | CC(C)(C)c1ccc(CSc2cnn(C(C)(C)C)c(=O)c2Cl)cc1 | active
31 | NC(=O)c1cn(C2OC(CO)C(O)C2O)c2ncnc(N)c12.O (centres undefined) | active
32 | CCn1nc(/C=C/c2ccccc2)nc2c(=O)n(C)c(=O)nc1-2 | active
33 | CC(=O)OC[C@]12CCC(C)=C[C@H]1O[C@@H]1[C@H](O)[C@@H](OC(C)=O)[C@@]2(C)[C@]12CO2 | active
34 | O=Cc1cn(Cc2cccc([N+](=O)[O-])c2)c2ccccc12 | active
